In the library only some 21% were active in any assay of this set; here they are far more common.
Sm TGR block – inhibitors of Schistosoma mansoni thioredoxin glutathione reductase; purified TGR, DTNB reduction, TNB absorbance 405 nm; 3% of 360,000 active; Potency, µM (top dose mostly 114 µM), without a hit: at the highest dose activity change, negative = inhibition, most hits filed as inhibitors; note: potency is the fitted concentration of half-maximal effect; % is set by controls: 0 for no effect and ±100 for the full control effect; nearly all actives have a fitted effect of over 60% in size
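Kinetic colorimetric format: TGR-catalysed, NADPH-driven DTNB reduction monitored via TNB absorbance. Enzyme dispensed at 20 nM; compound exposure 15 min at room temperature before reaction start.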
Pf growth 48h – P. falciparum growth inhibition at 48 hours (one generation) | P. falciparum luciferase growth in erythrocytes, 48 h | Potency, µM (doses to about 28.7 µM), inactives show top-dose activity change, negative = inhibition, hits mostly inhibitors | 5.9% of 310,000 active | AID 504832; note: potency is the fitted concentration of half-maximal effect; % is set by controls: 0 for no effect and ±100 for the full control effect
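Erythrocytes infected with P. falciparum carrying an integrated firefly luciferase reporter (2% hematocrit, 0.1% parasitemia final) were exposed to compounds in RPMI 1640 with 0.5% Albumax at 37 C, 5% CO2. Growth inhibition was scored as reduced luminescence.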
Pf growth 96h – P. falciparum growth inhibition at 96 hours. P. falciparum luciferase reporter growth, 96 h. AID 504834. Potency, µM (doses to about 28.7 µM), for the others: at the top dose activity change, negative = inhibition, hits mostly inhibitors. 6.9% of 320,000 active; note: potency is the fitted concentration of half-maximal effect; % is set by controls: 0 for no effect and ±100 for the full control effect
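Parasite growth measured via integrated firefly luciferase reporter in P. falciparum. Infected erythrocytes at 2% hematocrit, 0.05% parasitemia final were treated 96 hours at 37 C under 5% CO2, and luminescence was read.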
NS1 function inh – influenza NS1 inhibition; 0.4% of 270,000 active; Potency, µM (series often up to 46.1 µM), without a hit: at the top dose activity, positive = more growth; calls by dose curve; note: potency is the fitted concentration of half-maximal effect; actives are rising curves; nearly all actives have a fitted effect of over 50% in size
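Growth recovery, yeast-based: influenza A NS1 expressed in S. cerevisiae causes slow growth, and suppressors are detected by OD600. The parent strain without NS1 is used as positive control.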
Shiga toxin inh – blocks Shiga toxin action in Vero cells | AID 2315 | inhibition, % at 38.7 µM | Vero cells, Shiga toxin protein synthesis inhibition reporter | 9.2% of 290,000 active; in the data active = inhibition mostly above about 28%, no sharp cut-off; inactive = mostly below about 43%; note: 0% is about no effect
Cycloheximide cs – affects cycloheximide protein synthesis inhibition readout, counter-screen; cell reporter, cycloheximide protein synthesis inhibition counterscreen; max response, %; 12% of 300,000 active; AID 2314; in the data active = max response mostly above about 13%, no sharp cut-off; inactive = mostly below about 14%; note: read at 38.3 µM for the half of the compounds with a filed dose; 0% is about no effect
Numbers without * were called inactive; i = inactive; ? = inconclusive; · = no result given; [ ] = another dose, or the depositor's remark. Unless noted, calls come from the whole dose curve; as a rule, active = well fitted curve in the direction sought with a large enough effect; inconclusive = small, poorly fitted or top-dose-only effect, or another doubt; inactive = no such curve, though single readings can be large; an effect the other way counts as inactive or inconclusive.

SMILES | Sm TGR block | Pf growth 48h | Pf growth 96h | NS1 function inh | Shiga toxin inh | Cycloheximide cs
C=CCn1cnc2c(c1=O)c1nc3ccccc3nc1n2-c1ccccc1 | 1.0%[11.4 µM] | · | 5.86µM* | 1.1% | -3.7 | -1.1
CCSc1nc(N)c2c3c(sc2n1)CCC3 | -6.1% | 16.9% | 11.6% | -1.7% | 61.2* | 21.1*
CC/C(=N\NC(=O)c1cc(C)nc2ccccc12)c1ccc(C)s1 | 3.2% | -3.5% | 0.1% | 11.2% | -4.8 | -2.1
COc1ccc(CCNC(=O)CS(=O)(=O)c2cn(CC(=O)N(C(C)C)C(C)C)c3ccccc23)cc1OC | -27.3% | ? | 10.4µM* | -15.2% | -5.3 | 2.4
CC1=C(C(N)=O)C(c2cccs2)n2nc(-c3cccc(C)c3)nc2N1 (stereo unspecified) | 8.3% | -17.2% | 10.4µM* | -8.3% | 18.6 | -3.7
O=C(Nc1ccc(Cl)cc1)c1ccc2snnc2c1 | 16.8% | 15.7% | ? | -16.1% | 38.4* | 36.8*
CCCOC(=O)c1c(N)sc2c1CCC2 | ? | -3.1% | ? | -1.3% | 10.2 | -2.5
N#CC(c1ccccn1)c1ncc(C(F)(F)F)cc1Cl (stereo unspecified) | 23.8% | 32.8% | 43.1% | 0.6% | 10.3 | -1.5
COC(=O)c1cc(OC)c(OC)cc1NC(=S)Nc1cccc(Cl)c1 | -22.7% | 3.3% | 13.1µM* | -7.1% | 14.4 | -2.1
COc1ccc(-c2cc(C(=O)Nc3ccccc3O)c3ccccc3n2)cc1OC | 4.9%[57.1 µM] | ? | 60.5% | 15.7% | 9.6 | 11.5
COc1ccc(C(=O)OC(C)C(=O)NC(C)CCc2ccccc2)cc1[N+](=O)[O-] (stereo unspecified) | 0.5% | 1.8% | 7.6% | -9.3% | -2.9 | -2.6
O=C(NC(=O)c1csnn1)Nc1ccccc1Cl | -0.3% | 48.2% | 35.3% | -11.4% | 21.9 | 33.6*
O=C(Nc1cccc(-c2cn3cccnc3n2)c1)c1ccc2c(c1)OCO2 | -34.1% | -16.4% | 1.31µM* | -9.0% | 14.0 | 9.1
O=C(Cn1c(C(=O)OCCO)cc2ccccc21)c1ccccc1 | -26.5% | -4.5% | ? | 8.3% | · | -2.3
Cc1cc(C)c2nc(C)cc(Nc3ccc(C(=O)N4CCOCC4)cc3)c2c1 | -8.9% | ? | ? | 1.8% | -11.8 | 1.1
NS(=O)(=O)c1ccc(NNC(=O)c2ccc(F)cc2F)cc1 | 1.1% | 15.2% | 17.2% | -1.7% | 18.0 | -2.1
CCOc1cc(/C=C2\CN(CC)C/C(=C\c3ccc(O)c(OCC)c3)C2=O)ccc1O | 39.8µM* | 2.08µM* | 2.08µM* | -1.1% | 2.9 | 23.5*
O=C(COC(=O)/C=C/c1cc(Br)ccc1F)Nc1ccc2[nH]c(=O)[nH]c2c1 | -8.7% | 11.2% | 7.4% | · | · | ·
Cn1c(/C(C#N)=C/c2ccc(O)cc2)nc2ccccc21 | 8.5% | -3.8% | 2.33µM* | -8.4% | 46.9* | 50.1*
OC(CNCc1ccc2c(c1)OCO2)COc1ccc(F)cc1 (stereo unspecified) | 12.7% | 0.5% | 9.4% | 1.2% | 5.7 | -2.4
COc1cc(NC(=S)NC(=O)c2ccco2)ccc1NC(=O)C(C)C | 25.1µM* | 33.2% | ? | 3.3% | 37.2 | 14.4
O=C(CSc1nnc(-c2ccccc2O)o1)N1CCc2ccccc2C1 | 0.0% | · | 21.5% | -1.1% | -6.8 | -2.3
CCOc1ccccc1CNC(=O)Cc1ccc(NC(=O)N2CCCCc3ccccc32)cc1 | 6.4% | · | · | · | · | ·
COc1cc(C2c3c(c(C)c(C)oc3=O)Oc3c(C)c(C)oc(=O)c32)ccc1OS(=O)(=O)c1ccc(C)cc1 | -24.5% | 5.86µM* | 4.65µM* | · | · | ·
CC(C)c1ccc(OCC(=O)Nc2cccc(C(=O)Nc3ccccc3C(=O)O)c2)cc1 | -4.8% | ? | 9.28µM* | 7.8% | -1.7 | 1.2
SMILES | Sm TGR block | Pf growth 48h | Pf growth 96h | NS1 function inh | Shiga toxin inh | Cycloheximide cs
Cc1cccc(N(C(=O)Cn2nnc3ccccc32)C(C(=O)NC(C)(C)C)c2ccsc2)c1C (stereo unspecified) | 1.5% | ? | ? | -1.8% | 21.8 | 5.5
Cc1ccc(NC2CCCN(C(=O)c3ccnc(Cl)c3)C2)cc1C (stereo unspecified) | -32.4% | 2.2% | 118.4% | -0.2% | 17.6 | -4.3
Cc1cc(C)nc(NS(=O)(=O)c2ccc(N/C=C/C(=O)c3ccc(Cl)c(Cl)c3)cc2)n1 | 1.2% | 5.0% | 32.8% | 25.3% | -3.4 | -5.4
Cc1cc(NC(=O)c2cccc(Oc3ccccc3)c2)n[nH]1 | 9.2% | i | 350.1% | 0.7% | 90.6* | 29.1*
O=C(CSc1nc(=O)n(CCCN2CCOCC2)c2c1CCC2)Nc1cccc(F)c1 | -8.0% | ? | ? | · | · | ·
CCN(CC)c1ccc(C=C(c2nnnn2-c2ccc(C)cc2)c2nnnn2-c2ccc(C)cc2)cc1 | 6.3% | 1.65µM* | ? | 22.5% | -9.7 | -3.9
CCOC(=O)C1CCCN(C(=O)CCCn2nnnc2CN2CCOCC2)C1 (stereo unspecified) | 39.8µM* | -8.7% | ? | 2.7% | -4.1 | -3.7
CCSc1cc(C)nc2c(-c3ccccc3)c(C)nn12 | 5.4% | · | ? | -2.3% | -1.8 | 9.9
CCN(CC(=O)NCc1ccc(F)cc1)C(=O)c1ccc(C(=O)c2ccccc2)cc1 | 33.4% | 1.8% | 0.2% | 4.2% | 9.9 | 6.9
O=C(Nc1nccs1)c1ccc(COc2c(F)c(F)cc(F)c2F)o1 | -22.4% | 8.5% | -22.6% | · | · | ·
Cc1ccc(CNC(=O)CCc2c(C)nn(-c3ccc(N4CCCCC4)nn3)c2C)cc1 | 29.4% | · | · | · | · | ·
O=C(CCS(=O)(=O)c1cc2c(cc1Cl)NC(=O)CO2)NCc1ccccc1 | -1.2% | 27.5% | ? | -6.4% | -7.9 | -4.0
Nc1c(C(=O)Nc2ccc(Br)cc2)sc2nc(-c3ccco3)ccc12 | 0.794µM* | -52.9% | 0.0% | 18.9% | 37.9* | 28.8*
CCN(CC)CCn1c(=S)[nH]c2cc(C(=O)N3CC(C)CC(C)C3)ccc2c1=O (stereo unspecified) | 3.7% | -26.8% | 58.1% | 4.1% | 5.2 | -5.0
Cc1cc(NC(=O)c2ccc(Cl)cc2)c(C)cc1O | -2.8% | 11.4% | 25.8% | -2.1% | 65.5 | 12.7
OC(COCC1COc2ccccc2O1)CN1CCN(c2ccccc2F)CC1 (stereo unspecified) | -6.6% | 31.5% | 7.38µM* | -15.8% | -11.8 | 15.1
Cc1ccc(S(=O)(=O)N2CCOC23CCN(S(=O)(=O)c2c(C)cc(C)cc2C)CC3)cc1 | -5.6% | ? | 4.65µM* | · | · | ·
CCC1(c2ccc(Cl)cc2)NC(=S)N(c2ccc(C)cc2)N1 (stereo unspecified) | -19.1% | 146.5% | 108.8% | -33.9% | 90.5* | 68.0*
CN(C)S(=O)(=O)c1ccc(NC(=O)c2ccc(Br)o2)cc1 | -23.6% | · | -23.9% | -86.8% | -3.6 | 27.7
C=CCc1cccc([C@@H]2[C@@H](C)CC[C@H]3C(=O)N4[C@@H](c5cc(OC)c(OC)c(OC)c5)c5[nH]c6ccccc6c5C[C@H]4C(=O)N23)c1 | -17.4% | 4.15µM* | ? | 22.4µM* | -4.9 | -2.8
CCc1ccc2nc(N3CCN(C(=O)C(C)(C)C)CC3)sc2c1 | -8.6% | 15.2% | ? | -6.7% | 55.5* | 23.2*
Cc1nc(/N=C\c2ccc(N(C)C)cc2)sc1C | -3.8% | 9.1% | 68.1% | · | · | ·
CN(c1ccc(OCC(=O)N2CCCC2)cc1)S(=O)(=O)c1ccc(Cl)cc1 | -4.8% | 10.4µM* | ? | · | · | ·
O=[N+]([O-])c1cccc(S(=O)(=O)NCCc2cccs2)c1 | -16.2% | 17.4% | 10.4µM* | -8.2% | 14.2 | -4.7
